Measured values: the supplement of paper PMC13380429

Experiments:
[1] = system: Vero E6 infected with SARS-CoV-2; assay: morphology score (similarity to uninfected cells); higher = more like uninfected cells; conditions: 24 h
[2] = system: Vero E6 infected with SARS-CoV-2; assay: SARS-CoV-2 infection rate relative to infected DMSO; higher = more infection, active = 60 or less; conditions: 24 h

SMILES	morphology score [1]	SARS-CoV-2 infection rate [2]
Cc1[nH]c2ccc(O)cc2c1CCN [2-methyl-5-hydroxytryptamine] (10 µM)	0.00237	108% (inactive)
COc1cccc(OC)c1-c1ccc(C[C@H](NC(=O)c2c(Cl)cccc2Cl)C(=O)O)cc1 (10 µM)	-0.141	102% (inactive)
C[C@@](Cc1ccc(O)c(O)c1)(NN)C(=O)O [carbidopa] (10 µM)	-0.0523	100% (inactive)
[Cl][Ti][Cl].c1cc[cH-]c1.c1cc[cH-]c1 [titanocene-dichloride] (10 µM)	0.163	84% (inactive)
CC(Cc1ccccc1)NCCC(c1ccccc1)c1ccccc1 (configuration not stated) [prenylamine] (10 µM)	0.878	19.5% (active)
C[C@@]1(CO)[C@H](O)CC[C@@]2(C)[C@H]1CC[C@H]1C[C@@H]3C[C@@]12CC[C@]3(O)CO [aphidicolin] (0.833333 µM)	-0.0875	106% (inactive)
CC(C)C[C@H](NC(=O)CNC(=O)c1cc(Cl)ccc1Cl)B(O)O [ixazomib] (0.833333 µM)	-0.0337	93.5% (inactive)
COc1cc([S+](C)[O-])ccc1-c1nc2cccnc2[nH]1 (configuration not stated) [sulmazole] (10 µM)	0.165	98.5% (inactive)
CCCc1cc(C(N)=S)ccn1 [protionamide] (10 µM)	0.198	98% (inactive)
O=c1cc(N2CCNCC2)oc2c(-c3ccccc3)cccc12 (10 µM)	0.175	101% (inactive)
CCCc1c(OCCCOc2ccc(OCC(=O)O)cc2)ccc(C(C)=O)c1O (10 µM)	0.0635	106% (inactive)
CC(=O)[C@@]12O[C@](C)(c3ccccc3)O[C@@H]1C[C@H]1[C@@H]3CCC4=CC(=O)CC[C@]4(C)[C@H]3CC[C@@]12C [algestone-acetophenide] (10 µM)	0.363	88.5% (inactive)
FCc1ccc(OCCOc2ccc(Cl)cc2Cl)c(Cl)n1 (10 µM)	-0.0669	116% (inactive)
COC1(C[S@@+]([O-])c2ccccc2)CCN(CCc2c[nH]c3ccc(F)cc23)CC1 (10 µM)	-0.00604	102% (inactive)
CC1(C)CCC(C)(C)c2cc(C3(c4ccc(C(=O)O)cc4)OCCO3)ccc21 (10 µM)	-0.00895	110% (inactive)
Cc1c(N)nc([C@H](CC(N)=O)NC[C@H](N)C(N)=O)nc1C(=O)N[C@H](C(=O)N[C@H](C)[C@@H](O)[C@H](C)C(=O)N[C@H](C(=O)NCCc1nc(-c2nc(C(=O)NCCC[S+](C)C)cs2)cs1)[C@@H](C)O)[C@@H](OC1OC(CO)C(O)C(O)C1OC1OC(CO)C(O)C(OC(N)=O)C1O)c1cnc[nH]1 (some centres not stated) [bleomycin] (10 µM)	0.0285	100% (inactive)
Fc1ccc(-c2nc3n(c2-c2ccncc2)CCS3)cc1 (10 µM)	0.209	94% (inactive)
Cc1cc(C)cc(C(=O)NOCCCCCC(=O)NO)c1 (10 µM)	-0.485	124% (inactive)
C[N+](C)(C)CC(O)CC(=O)[O-] (configuration not stated) [carnitine-(D/L)] (10 µM)	-0.213	117% (inactive)
Cc1cc(C)c(NC(=O)C2CC3CCC2C3)c(C)c1 (configuration not stated) (10 µM)	-0.102	102% (inactive)
O=C(/C=C/c1ccc(O)c(O)c1)c1ccc(O)cc1O [butein] (10 µM)	0.256	106% (inactive)
O=C(Nc1ccncc1)C(=O)c1cn(Cc2ccc(Cl)cc2)c2ccccc12 [indibulin] (0.833333 µM)	-0.246	124% (inactive)
CC(C)(C)C(=O)/C(=N/c1ccc(Cl)cc1)NNc1ccc(Cl)cc1 (10 µM)	-0.145	114% (inactive)
CC(C)(C)c1ccc(S(=O)(=O)Nc2ccc(Cl)cc2C(=O)c2cc[n+]([O-])cc2)cc1 [vercirnon] (10 µM)	0.0488	98.5% (inactive)
CCC1=C[C@@H]2CN(C1)Cc1c([nH]c3ccccc13)[C@@](C(=O)OC)(c1cc3c(cc1OC)N(C)[C@H]1[C@@](O)(C(=O)OC)[C@H](OC(C)=O)[C@]4(CC)C=CCN5CC[C@]31[C@@H]54)C2 [vinorelbine] (10 µM)	-0.193	115% (inactive)
CC(=O)OCC(=O)[C@H]1CC[C@H]2[C@@H]3CCC4=CC(=O)CC[C@]4(C)[C@H]3CC[C@]12C [deoxycorticosterone-acetate] (10 µM)	-0.0375	102% (inactive)
